Test results reported in PubChem BioAssay (NCATS).
Results filed as inconclusive are left out. Where a call stands in place of a potency, no number is given. Calls of active or inactive are those of the source. Calls come from the whole dose curve; as a rule, active = well fitted curve in the direction sought with a large enough effect; inconclusive = small, poorly fitted or top-dose-only effect, or another doubt; inactive = no such curve, though single readings can be large; an effect the other way counts as inactive or inconclusive.

Columns and labels:
[1] = OV-KATE Cancer Cell Toxicity qHTS against the NCATS CANVASS Library (AID 1347345)
Summary of the method: (§1)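 Following a 4 h pre-incubation of 1000 seeded cells, compounds were pinned in an 11-pnt dilution series and left for 72 h; viability then came from CellTiter-Glo.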

[2] = OV-SAHO Cancer Cell Toxicity qHTS against the NCATS CANVASS Library (AID 1347348); note: nearly all actives have a fitted effect of over 55% in size
Summary of the method: as §1

[3] = COV-362 Cancer Cell Toxicity qHTS against the NCATS CANVASS Library (AID 1347352)
Summary of the method: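 Cells were seeded at 1000 per well and allowed to settle 4 hours at 37 degrees C before pin transfer of compounds as an 11-point series. Viability was read by CellTiter-Glo luminescence after 72 hours' exposure.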

[4] = A2780 Cisplatin Sensitive Ovarian Cancer Cell Toxicity qHTS against the NCATS CANVASS Library (AID 1347353); note: nearly all actives have a fitted effect of over 60% in size
Summary of the method: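 A2780 cisplatin-sensitive cells (750 per well) were seeded, left 4 h at 37 °C, then pin-dosed in an 11-point series. After 72 h at 37 °C/5% CO2, viability was measured as ATPLite luminescence.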

[5] = qHTS for Activators of p53 Stress Response Pathway screened against the NCATS CANVASS Library (AID 1347388)
Summary of the method: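 p53RE-bla HCT-116 cells (4000/well) were pre-incubated for 5 h, then treated with compound (11 points) for 16 h at 37C. After 2 h with CCF4, the 460/530 nm ratio gave reporter activation; CellTiter-Glo measured viability.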

[6] = Secretion counterscreen for inhibitors of the SERCaMP assay screened against the NCATS CANVASS Library (AID 1347390);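 note: light from luciferase secreted into medium read as a measure of general secretion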
Summary of the method: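 SH-SY5Y cells expressing constitutively secreted GLuc, 1000 cells/well, attached 4 h at 37C, then exposed to compounds (0.001 - 77 uM, 11-pnt series) for 20 h. Coelenterazine added; luminescence read to flag secretory-pathway interferers.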

[7] = qHTS for activators of Nrf2/ARE signaling pathway screened against the NCATS CANVASS Library (AID 1347391); note: nearly all actives have a fitted effect of over 60% in size
Summary of the method: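 ARE-bla HepG2 beta-lactamase reporter cells, 2000 cells/well, were preincubated 5 h, then exposed to compounds (11-point series) for 16 h at 37C. CCF4 fluorescence (ex 405, em 460/530 nm) after 2 h at room temperature.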

[8] = Vero-766 cells viability qHTS against the NCATS CANVASS Library: Counterscreen for Zika virus inhibition assay (AID 1347394); note: nearly all actives have a fitted effect of over 60% in size
Summary of the method: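 Uninfected Vero 766 (African green monkey) cells, 1000/well, attached overnight, then exposed 72 h at 37C to compounds (11-point qHTS). Viability read by CellTiter-Glo luminescence; media-only wells served as 100% inhibition.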

[9] = SDT Cancer Cell Toxicity qHTS against the NCATS CANVASS Library (AID 1347365); note: nearly all actives have a fitted effect of over 60% in size
Summary of the method: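 SDT canine glioma cells (500 cells/well) were exposed to compounds in an 11-point series for 72 hr at 37C, 5% CO2; viability was read as ATP content by CellTiterGlo luminescence.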

[10] = MCF7 Cancer Cell Toxicity qHTS against the NCATS CANVASS Library (AID 1347369)
Summary of the method: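 MCF7, 500 cells/well; cpds 11-pt qHTS; 72 hr, 37C/5% CO2; CellTiterGlo ATP luminescence.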

[11] = qHTS for ATAD5 Antagonist screened against the NCATS CANVASS Library (AID 1347370); note: nearly all actives have a fitted effect of over 65% in size
Summary of the method: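 HEK293T cells with a stably integrated ATAD5-controlled luciferase reporter were exposed to compounds (11-pt) alongside 10 uM 5-fluorouridine as ATAD5 stabilizer for 16hr at 37C. Viability was read by CellTiter-Fluor fluorescence, then ATAD5 by luminescence.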
Potency is the fitted concentration of half-maximal effect.

SMILES	Potency [1]	Potency [2]	Potency [3]	Potency [4]	Potency [5]	Potency [6]	Potency [7]	Potency [8]	Potency [9]	Potency [10]	Potency [11]
C/C=C1/CN2CC[C@@]34c5ccccc5N(C)[C@@H]3[C@@H]2C[C@@H]1[C@H]4C(=O)OC	inactive	inactive	inactive	inactive	inactive	inactive	inactive	inactive	–	–	–
C=CC(C)(C)[C@@]12C[C@H]3C(=O)N/C(=C/c4cnc[nH]4)C(=O)N3[C@@H]1Nc1ccccc12	inactive	inactive	inactive	inactive	inactive	inactive	–	inactive	inactive	inactive	inactive
C=C[C@H]1CN2CCc3c([nH]c4cccc(OC)c34)[C@@H]2C[C@@H]1/C(=C\OC)C(=O)OC	inactive	–	–	20.9 µM (active)	inactive	–	–	inactive	16.6 µM (active)	inactive	inactive
O[C@H]1C=C[C@@]23CCN(Cc4cc5c(cc42)OCO5)[C@@H]3C1	inactive	inactive	inactive	inactive	inactive	inactive	inactive	inactive	inactive	inactive	inactive
CO[C@@H](/C=C/CC/C=C/C(=O)O)[C@@H](O)[C@H](C)/C=C(\C)[C@H](O)[C@H](C)C(=O)CCCC1CC(=O)NC(=O)C1	inactive	inactive	inactive	inactive	inactive	inactive	inactive	inactive	inactive	inactive	inactive
C1=C2CCCN[C@H]2C2CC1[C@H]1CCCCN1C2 (some centres undefined)	inactive	inactive	inactive	inactive	inactive	inactive	inactive	inactive	–	inactive	inactive
CO[C@H]([C@@H](C)[C@H]1O[C@]1(C)C[C@H](C)/C=C/C=C(\C)[C@H]1O[C@@H](CC(=O)O)CC[C@@H]1C)[C@@H](C)O	–	–	–	0.0053 µM (active)	0.0148 µM (active)	inactive	0.0066 µM (active)	–	0.0148 µM (active)	0.0052 µM (active)	inactive
C/C=C1/CN2CC[C@]34C(=C(C(=O)OC)[C@H]1C[C@H]23)Nc1ccccc14	inactive	inactive	inactive	–	inactive	inactive	–	inactive	0.662 µM (active)	–	–
COC1C(O)C(C)OC(OC2C(Oc3cccc4c(O)c5c(=O)oc6ccc(C)c7c(=O)oc(c34)c5c67)OC(C)C(O)C2O)C1O (centres undefined)	–	–	–	3.32 µM (active)	10.5 µM (active)	30.5 µM (active)	inactive	–	11.8 µM (active)	–	–
CO[C@@]12c3c(C)cc(O)c4c(=O)occ(c34)C(=O)[C@@H]1[C@]13COC(=O)c4c(O)cc(C)c(c41)C(=O)[C@H]2[C@@H]3OC(C)=O	inactive	inactive	inactive	–	inactive	–	–	inactive	inactive	inactive	inactive
COC1=C(C2=C(OC)C(=O)c3cc4c(c(O)c3C2=O)C(=O)O[C@H](C)C4)C(=O)c2c(cc3c(c2O)C(=O)O[C@H](C)C3)C1=O	inactive	inactive	inactive	5.54 µM (active)	–	–	–	inactive	inactive	inactive	inactive
CC[C@H]1CN2CCc3c([nH]c4cccc(OC)c34)[C@@H]2C[C@@H]1/C(=C\OC)C(=O)OC	inactive	–	inactive	–	inactive	–	–	inactive	–	inactive	inactive
CCC(=O)N[C@@H](C[C@H](C)C(Cl)(Cl)Cl)C(=O)N1C(=O)C=C(OC)[C@@H]1C[C@H](C)C(Cl)Cl	inactive	–	inactive	inactive	–	inactive	inactive	–	inactive	inactive	inactive
CC[C@@H]1CN2CCC3(Nc4cccc(OC)c4C3=O)[C@@H]2C[C@@H]1/C(=C\OC)C(=O)OC (some centres undefined)	inactive	–	inactive	inactive	inactive	inactive	inactive	inactive	inactive	inactive	inactive
C/C(=C\[C@H](C)C(=O)C[C@H](O)CC1CC(=O)NC(=O)C1)[C@@H]1OC(=O)/C=C/CC/C=C/C=C/[C@@H]1C	–	0.118 µM (active)	–	0.0332 µM (active)	inactive	0.305 µM (active)	inactive	6.6 µM (active)	0.0662 µM (active)	–	0.105 µM (active)
C=C(C)[C@H]1C(=O)c2c3c(cc4c5c(n1c24)[C@@]1(C)[C@@H](CC[C@H]2[C@](C)(/C=C/C=C(\C)C(=O)O)[C@@H](O)CC[C@@]21C)C5)C1=CC(C)(C)OC(C)(C)[C@H]1[C@@H]3O	–	11.8 µM (active)	21.1 µM (active)	3.72 µM (active)	–	–	inactive	7.41 µM (active)	–	–	16.6 µM (active)
C/C=C/[C@@H]1[C@H]2C[C@@H](C)CC[C@@H]2C(C)=C[C@H]1C(=O)c1c(O)c(-c2ccc(O)cc2)c[nH]c1=O	–	23.6 µM (active)	–	–	–	inactive	–	18.6 µM (active)	–	inactive	–
CC[C@@H]1CN2CCc3c([nH]c4cccc(OC)c34)[C@@H]2C[C@@H]1/C(=C\OC)C(=O)OC	–	14.9 µM (active)	–	–	–	inactive	inactive	–	16.6 µM (active)	–	–
CCCCC1CC[C@H]2CCCC(CCC)N12 (some centres undefined)	inactive	inactive	inactive	–	inactive	inactive	inactive	inactive	inactive	inactive	inactive
C[C@]12CC(O)C3[C@@H](CCC4C[C@@H](O)CC[C@@]43CO)[C@@]1(O)CC[C@@H]2C1=CC(=O)OC1 (some centres undefined)	–	–	–	16.6 µM (active)	–	–	inactive	–	10.5 µM (active)	–	inactive
C[C@]12CC(O)C3[C@@H](CC[C@@H]4C[C@@H](O)CC[C@]34CO)[C@@]1(O)CC[C@@H]2C1=CC(=O)OC1 (some centres undefined)	–	–	7.47 µM (active)	7.43 µM (active)	inactive	–	inactive	–	2.64 µM (active)	5.23 µM (active)	13.2 µM (active)
CO[C@H]1[C@H](O[C@H]2CC[C@]3(C=O)[C@H]4CC[C@]5(C)[C@@H](C6=CC(=O)OC6)CC[C@]5(O)[C@@H]4CC[C@]3(O)C2)O[C@H](C)[C@H](O)[C@@H]1OC	–	–	0.236 µM (active)	0.209 µM (active)	inactive	0.767 µM (active)	inactive	0.741 µM (active)	0.148 µM (active)	–	0.132 µM (active)
C[N+](C)(C)CCc1c[nH]c2ccccc12	inactive	inactive	inactive	inactive	inactive	inactive	inactive	inactive	inactive	inactive	inactive
CC(C)CC1C(=O)O[C@H](C(C)C)C(=O)N(C)C(CC(C)C)C(=O)O[C@@H](C(C)C)C(=O)N(C)C(CC(C)C)C(=O)O[C@H](C(C)C)C(=O)N(C)C(CC(C)C)C(=O)O[C@@H](C(C)C)C(=O)N1C (some centres undefined)	–	5.94 µM (active)	–	5.26 µM (active)	inactive	–	inactive	11.7 µM (active)	–	inactive	–
CCCC[C@@H](C)/C=C1/CN2CCC[C@H]2[C@@](C)(O)[C@@H]1O	inactive	inactive	inactive	inactive	inactive	inactive	–	inactive	inactive	inactive	inactive
C=C[C@]12C=CCN3CC[C@@]4(c5ccccc5NC(=O)[C@@H]4C1)[C@@H]32	inactive	inactive	inactive	inactive	inactive	inactive	20.9 µM (active)	inactive	inactive	inactive	inactive
CCCC[C@@H]1CC[C@H]2CCCC(CCCO)N12 (some centres undefined)	inactive	inactive	inactive	inactive	inactive	inactive	inactive	inactive	inactive	inactive	inactive
C/C=C(\C)C(=O)O[C@@H]1[C@@H](O)[C@@H]2O[C@H]3[C@H](O[C@@H](CCCCC)CCCCCCC(=O)CCC(=O)OC[C@@H](O2)[C@H]1OC(=O)/C=C/c1ccccc1)O[C@H](C)[C@H](OC(C)=O)[C@@H]3O	0.188 µM (active)	0.0747 µM (active)	–	0.332 µM (active)	inactive	0.0767 µM (active)	–	inactive	0.0526 µM (active)	–	inactive
